This is an account of results in PubChem BioAssay (NCATS).

Where “and” joins values, the source holds several entries; their conditions need not be identical. Equal entries are not always repeated. Records with an inconclusive call do not appear. Unmarked numbers belong to inactive results. Calls of active or inactive are those of the source. Calls come from the whole dose curve; as a rule, active = well fitted curve in the direction sought with a large enough effect; inconclusive = small, poorly fitted or top-dose-only effect, or another doubt; inactive = no such curve, though single readings can be large; an effect the other way counts as inactive or inconclusive.

Assay [1] is described as follows: Viability qHTS for spleen associated tyrosine kinase inhibitor (SYKi) drug resistant MV4-11 cells (AID 1963824). Note: nearly all actives have a fitted effect of over 35% in size. The settings on record: SYKi-resistant MV4-11 viability, CellTiter-Glo, 72 h; series mostly up to 45 µM. The method in brief:
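SYK-inhibitor-resistant MV4-11 AML cells were seeded at 500 per well onto compound and cultured 72 hours (37 °C, 5% CO2). CellTiter-Glo was then added, and after 10 min at room temperature, luminescence gave viability.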
Background: Quantitative high-throughput screening tests each substance at several concentrations.

Assay [2] in a line: Quantitative highthroughput screen to assess conditional lethalithy of NOMO1 cells grown in RPMI1640 with untreated serum (RPMI+s) (AID 1963876).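 For Viability: 100% = DMSO wells and 0% = empty wells without cells.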 Note: nearly all actives have a fitted effect of over 35% in size. Conditions: NOMO1 AML cells in RPMI+serum, CellTiter-Glo viability, 48 h; series mostly up to 45.8 µM. Put shortly: (§1)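 Each medium arm—HPLM with 10% dialyzed FBS, or RPMI1640 with 5 mM glucose and 10% untreated or dialyzed FBS—was screened against an 11-point, 3-fold compound titration for 48 h at 37 °C, with CellTiter-Glo luminescence as endpoint.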
For orientation: ATP-based viability assays read luminescence as a measure of living cells.

The nature of assay [3]: Quantitative highthroughput screen to assess conditional lethalithy of NOMO1 cells grown in RPMI1640 with dialyzed fetal bovine serum (RPMI+ds) (AID 1963877).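 For Viability: 100% = DMSO control wells and 0% = empty wells.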 Note: nearly all actives have a fitted effect of over 30% in size. The settings on record: NOMO1 in RPMI+dialyzed FBS viability, ATP luminescence, 48 h; series mostly up to 45.8 µM. The method in brief: as §1
Assay [4] in a line: Quantitative highthroughput screen to assess conditional lethalithy of P12 Ichikawa cells grown in Human Plasma-Like Medium with dialyzed fetal bovine serum (HPLM+ds) (AID 1963879). Note: nearly all actives have a fitted effect of over 35% in size. Conditions: ATP luminescence, 48 h; Potency: viability; series mostly up to 45.8 µM. Put shortly: as §1
Assay [5] can be described thus: Quantitative highthroughput screen to assess conditional lethalithy of P12 Ichikawa cells grown in RPMI1640 with dialyzed fetal bovine serum (RPMI+ds) (AID 1963880).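 For Viability: 100% = DMSO wells and 0% = empty wells on each plate.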 Note: nearly all actives have a fitted effect of over 35% in size. Conditions: ATP luminescence, 48 h; Potency: P12-Ichikawa viability; series mostly up to 45.8 µM. Put shortly: as §1
A short description of assay [6]: Quantitative highthroughput screen to assess conditional lethalithy of P12 Ichikawa cells grown in RPMI1640 with untreated serum (RPMI+s) (AID 1963881).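 For Viability: 100% = DMSO wells and 0% = empty wells without cells.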 Note: nearly all actives have a fitted effect of over 35% in size. Conditions: ATP luminescence, 48 h; Potency: viability; series mostly up to 45.8 µM. Put shortly: as §1
A short description of assay [7]: Cellular viability qHTS for adrenocortical cancer (ACC) cell line SW-13 (AID 1963989).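 For activity (max response): cells grown in serum-free medium with ITS supplement; % is set by controls: 0 for no effect and ±100 for the full control effect.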 Note: nearly all actives have a fitted effect of over 65% in size. The settings on record: SW-13 ACC cells viability, CellTiter-Glo, 48 h; activity (max response): stronger effect = lower value. The method in brief: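 Compound titrations (up to 46 uM final, in DMSO) were applied to SW-13 cells for 48 h at 37C/5% CO2. Reading used CellTiter-Glo after 20 min at room temperature; fitted curves yielded IC50 and efficacy.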

The nature of assay [8]: Cellular viability qHTS for adrenocortical cancer (ACC) cell line NCI-H295R (AID 1963990). Note: nearly all actives have a fitted effect of over 60% in size. The settings on record: CellTiter-Glo ATP luminescence, 48 h; series mostly up to 46.1 µM. Put shortly:
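Readout: CellTiter-Glo luminescence, 20 min RT. Exposure: 48 h, 37C/5% CO2. Cells: NCI-H295R, ITS-DMEM serum-free. Range: up to 46 uM. Analysis: 4PL fit, IC50 plus efficacy.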

A short description of assay [9]: Quantitative highthroughput screen to assess conditional lethalithy of SEM cells grown in Human Plasma-Like Medium with dialyzed fetal bovine serum (HPLM+ds) (AID 1963882). Note: nearly all actives have a fitted effect of over 35% in size. The settings on record: SEM B-ALL cells in HPLM+ds, CellTiter-Glo viability, 48 h; series mostly up to 45.8 µM. The method in brief:
as §1

The nature of assay [10]: Quantitative highthroughput screen to assess conditional lethalithy of SEM cells grown in RPMI1640 with unreated serum (RPMI+s) (AID 1963883).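 For Viability: 100% = DMSO wells and 0% = empty wells without cells.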 Note: nearly all actives have a fitted effect of over 35% in size. The settings on record: SEM B-ALL cells, CellTiter-Glo viability, 48 h; series mostly up to 45.8 µM. The method in brief: as §1
The nature of assay [11]: Quantitative highthroughput screen to assess conditional lethalithy of SEM cells grown in RPMI1640 with dialyzed fetal bovine serum (RPMI+ds) (AID 1963884).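 For Viability: 100% = DMSO control wells and 0% = empty wells without cells.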 Note: nearly all actives have a fitted effect of over 35% in size. Conditions: SEM B-ALL cells, RPMI+dialyzed FBS, CellTiter-Glo viability, 48 h; series mostly up to 45.8 µM. Put shortly:
as §1

Assay [12] is described as follows: Quantitative highthroughput screen to assess conditional lethalithy of NOMO1 cells grown in Human Plasma-Like Medium with dialyzed fetal bovine serum (HPLM+ds) (AID 1963878).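 For Viability: 100% = DMSO wells and 0% = empty wells on each plate.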 Note: nearly all actives have a fitted effect of over 35% in size. The settings on record: NOMO1 AML cells in HPLM+ds, CellTiter-Glo viability, 48 h; series mostly up to 45.8 µM. The method in brief:
as §1
Potency is the fitted concentration of half-maximal effect.

Consider `COc1ccc(-c2cc3nccn3c(Nc3ncccc3C(N)=O)n2)cc1OC`, for which the Potency in [1] was 0.206 µM (active). Moreover, the Potency result in [2], in assay [3], in assay [4], in assay [5], in [6] and in assay [8] was “inactive” each time. Also, in assay [7], the activity (max response) is -18.6%.
Take `O=S(=O)(O)CCS`: the Potency entry in [1], in assay [9], in assay [10], in assay [11] and in assay [8] was “inactive” in each case. For the same compound, the Potency in assay [2] was 0.743 µM (active); in assay [3], 0.833 µM (active); in assay [4], 3.72 µM (active); in assay [5], 8.33 µM (active); in assay [6], 3.72 µM (active). Besides, in assay [7], the activity (max response) is 21.9% and 0.753%.
For `COCCOc1ccc2c(c1)ncn2-c1ccc2cccc(N3CCC(N)CC3)c2n1`, the Potency is 11.6 nM (active) and 16.6 nM (active) in assay [1]; 18.7 µM (active) in [2]; 18.7 µM (active) in assay [3]; 14.8 µM (active) in assay [12]; 0.0935 µM (active) in assay [10]; 0.0264 µM (active) in assay [11]. In addition, the figures for the Potency in assay [7] and in assay [8] were 25.1 µM (active) and 12.6 µM (active), respectively.
As to `CC(C)n1cnc2c(NCCCCCCNC(=O)OC(C)(C)C)nc(NCCO)nc21`, the Potency in assay [1] is 14.8 µM (active). In addition, the Potency entry in assay [2], in [3], in assay [12], in assay [9] and in assay [8] was “inactive” in each case.
As to `CCCCC(F)(F)[C@@]1(O)CC[C@H]2[C@H](CC(=O)[C@@H]2CCCCCCC(=O)O)O1`, in assay [1], the Potency is 0.0295 µM (active). Besides, the Potency entry in assay [2], in assay [3], in assay [4], in assay [5], in [6] and in assay [9] was “inactive” throughout. In addition, the Potency entry in assay [11] and in [8] was “inactive” in each case. The activity (max response) in assay [7] is 8.13%.
On to `NC(CO)C(=O)NNCc1ccc(O)c(O)c1O` (configuration not stated), for which the Potency was 23.5 µM (active) in [1] and 26.4 µM (active) in [6]. Also, the Potency result in assay [2], in [3], in assay [12] and in assay [9] was “inactive” in each case.
`COc1ccc(F)c(F)c1C(=O)c1cnc(NC2CCN(S(C)(=O)=O)CC2)nc1N`: the Potency in assay [1] is 580 nM (active) and 742 nM (active); in assay [2], 4.69 µM (active); in [3], 6.62 µM (active); in [4], 20.9 µM (active); in assay [6] it was 11.8 µM (active); in assay [9], 4.69 µM (active). In addition, the Potency in [10] was 4.18 µM (active); in assay [11], 5.9 µM (active); in [7], 3.55 µM (active); in [8] it was 3.16 µM (active).
As to `COc1c2occc2cc2ccc(=O)oc12`, the Potency entry in assay [1], in assay [2], in assay [3], in [12], in assay [9] and in [10] was “inactive” each time. Besides, the Potency result in assay [11] is “inactive”. The Potency in [5] is 7.43 µM (active). For the same compound, in [7], the activity (max response) is 8.25% and 3.48%.
Regarding `CNCCN(C)Cc1cn[nH]c1-c1ccc(OC2CC(OCCC3CCOCC3)C2)cc1` (configuration not stated), in assay [1], the Potency was 14.8 µM (active). In addition, the Potency entry in assay [2], in assay [3], in [12], in assay [5], in [6] and in assay [8] was “inactive” each time.
As for `O=C(O)c1nc(=O)[nH]c(=O)[nH]1`, the Potency entry in assay [1], in assay [2], in assay [3], in [4], in assay [5] and in [6] was “inactive” throughout. For the same compound, the Potency result in assay [9], in [10], in assay [11] and in assay [8] was “inactive” in each case. The activity (max response) in [7] was -18%.
Regarding `S=c1nc[nH]c2nc[nH]c12`, the Potency was 2.37 µM (active) and 833 nM (active) in [1]; 1.48 µM (active) in [3]; 5.9 µM (active) in assay [12]; 0.743 µM (active) in [5]; 8.2 µM (active) and 15.8 µM (active) in [7]. In addition, the Potency result in assay [2] is “inactive”.
For `Nc1nc2c(ncn2COC(CO)CO)c(=O)[nH]1`, the Potency result in [1] and in assay [8] was “inactive” in each case. For the same compound, the Potency is 26.4 µM (active) in assay [2]; 26.4 µM (active) in [3]; 23.5 µM (active) in assay [12]; 23.5 µM (active) in [9]; 20.9 µM (active) in assay [10]. For the same compound, the activity (max response) in [7] is 8.16% and -8.2%.
On to `C[C@@H]1CN(CC(=O)N2CC(C)(C)c3ncc(Cc4ccc(F)cc4)cc32)[C@@H](CN2CCOC[C@H]2C)CN1`, for which the Potency in assay [1] was 0.468 µM (active); in assay [3], 20.9 µM (active). In addition, the Potency entry in assay [2], in assay [4], in [5], in assay [6], in assay [9] and in [11] was “inactive” throughout. Moreover, the activity (max response) in assay [7] is -27%.
Take `CC1(C)CC(=O)c2c(C(F)(F)F)nn(-c3ccc(C(N)=O)c(NC4CCC(OC(=O)CN)CC4)c3)c2C1` (configuration not stated): the Potency in [1] is 51.7 nM (active) and 37.2 nM (active); in [2], 0.372 µM (active); in assay [3] it was 0.296 µM (active); in assay [12], 0.332 µM (active); in assay [9], 0.264 µM (active); in [11], 0.296 µM (active). For the same compound, the Potency in assay [7] is 0.282 µM (active); in [8] it was 0.501 µM (active).
Consider `Clc1ccc(COC(Cn2ccnc2)c2ccc(Cl)cc2Cl)c(Cl)c1` (configuration not stated), for which the Potency in [1] is 11.8 µM (active); in assay [7] it was 17.8 µM (active); in [8], 10 µM (active). In addition, the Potency result in assay [2], in assay [3], in assay [12] and in assay [9] was “inactive” in each case.
On to `CO[C@H]1C[C@@H]2CC[C@@H](C)[C@@](O)(O2)C(=O)C(=O)N2CCCC[C@@H]2C(=O)O[C@H]([C@@H](C)C[C@@H]2CC[C@H](O)[C@H](OC)C2)CC(=O)[C@H](C)C=C(C)[C@@H](O)[C@@H](OC)C(=O)[C@H](C)C[C@H](C)C=CC=CC=C1C`, for which the Potency in [1] is 10.5 µM (active); in assay [8], 28.2 µM (active). In addition, the Potency entry in assay [2], in assay [3] and in [12] was “inactive” each time.
For the compound `O=C(O)c1ccc2c(c1)nc(Nc1cccc(Cl)c1)c1ccncc12`, the Potency in [1] is 1.64 µM (active) and 1.66 µM (active); in assay [2], 5.9 µM (active); in assay [3], 7.43 µM (active); in assay [12], 4.69 µM (active); in [5] it was 5.9 µM (active); in [6], 4.69 µM (active). Also, the Potency was 3.55 µM (active) in assay [7] and 2.51 µM (active) in assay [8].
